SMN2 splice up: SMN2 splice variant enhancement; HEK293 SMN2-luciferase splicing reporter, luminescence, 30-36 h; Potency, µM (highest dose often 46.1 µM), inactives show top-dose activity change, positive = activation, usual class: activators; 210,000 tested, 2.8% active; AID 1458; note: % of control where 0% means no effect; nearly all actives have a fitted effect of over 55% in size
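HEK293 cells carry an SMN2 minigene-luciferase reporter in which exon 7 inclusion puts luciferase in frame. Cells were seeded at 2000 cells/well, attached for 10-12 hours, then exposed to compounds for 30-36 hours at 37C before ONE-Glo luminescence.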
ELG1 DNA repair: inhibitors of ELG1-dependent DNA repair in HEK293T cells; HEK293T ELG1-luciferase reporter, luminescence, 16 h; DNA damage induced by 5-fluorouridine; 330,000 tested, 2.3% active; Potency, µM (doses to about 46.1 µM), for the others: at the top dose activity change, negative = inhibition, actives largely listed as inhibitors; note: % is set by controls: 0 for no effect and ±100 for the full control effect; nearly all actives have a fitted effect of over 55% in size
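HEK293T cells expressing luciferase-tagged ELG1 (2,000/well) received 5-Fluorouridine plus compound or DMSO for 16 hr at 37 °C. Luciferase was read by ONE-Glo luminescence after 30 min at room temperature.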
ELG1 genotoxic: induces genotoxicity in HEK293T cells with luciferase-tagged ELG1; HEK293T ELG1-luciferase reporter, luminescence, 16 h; Potency, µM (top dose mostly 46 µM), without a hit: top-dose activity change, positive = activation, actives largely listed as activators; 330,000 tested, 1.3% active; AID 504466; note: % of control where 0% means no effect; nearly all actives have a fitted effect of over 60% in size
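Luminescence read-out: rising ELG1-luciferase signal, reflecting elevated ELG1 protein under genetic stress, flags genotoxic compounds. Cells were treated for 16 hr at 37 °C before ONE-Glo detection.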
FLuc modulator: firefly luciferase modulation, counter-screen for miR-21 project | P08659 | Potency, µM (doses to about 57.5 µM), without a hit: at the top dose activity change, negative = inhibition, actives largely listed as inhibitors | 360,000 tested, 6.9% active | purified FLuc, Km substrates, luminescence inhibition;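 note: plate controls were vehicle for no effect and reference inhibitor for full effect; nearly all actives have a fitted effect of over 55% in size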
Target sequence (P08659 whole entry, looked up): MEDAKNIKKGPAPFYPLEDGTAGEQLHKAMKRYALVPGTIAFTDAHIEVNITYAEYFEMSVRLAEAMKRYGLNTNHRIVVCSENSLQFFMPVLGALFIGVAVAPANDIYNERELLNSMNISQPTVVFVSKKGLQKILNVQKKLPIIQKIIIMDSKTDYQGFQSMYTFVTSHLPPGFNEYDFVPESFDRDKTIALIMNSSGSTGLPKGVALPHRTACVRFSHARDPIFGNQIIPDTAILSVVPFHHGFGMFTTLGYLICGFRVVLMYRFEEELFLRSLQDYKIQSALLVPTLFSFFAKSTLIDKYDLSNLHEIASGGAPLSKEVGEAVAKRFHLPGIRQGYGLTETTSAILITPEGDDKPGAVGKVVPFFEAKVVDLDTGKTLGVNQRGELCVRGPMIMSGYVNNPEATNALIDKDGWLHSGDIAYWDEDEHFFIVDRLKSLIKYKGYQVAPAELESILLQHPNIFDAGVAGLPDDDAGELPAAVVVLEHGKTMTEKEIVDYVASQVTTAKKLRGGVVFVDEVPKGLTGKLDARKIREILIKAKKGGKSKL
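Biochemical qHTS of compounds, final roughly 60 µM downward over six points, against 10 nM purified firefly luciferase using Km concentrations of substrates (10 uM D-luciferin, 10 uM ATP) in Tris acetate pH 7.5 buffer; luminescence output.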
Rab9 prom act: activators of Rab9 promoter; Huh7 Rab9 promoter-luciferase reporter, luminescence, 24 h; Potency, µM (doses to about 9.22 µM), inactives show top-dose activation, negative = inhibition, most hits filed as activators; 320,000 tested, 2.8% active; AID 485297; note: % of control where 0% means no effect; nearly all actives have a fitted effect of over 60% in size
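Measured in stably transfected Huh7 cells bearing a Rab9 promoter–luciferase construct: 24 h compound treatment at 37 °C, followed by luminescence detection.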
NPC1 promoter act: activates the NPC1 promoter; Huh7 NPC1 promoter luciferase reporter, 24 h; Potency, µM (series often up to 9.22 µM), for inactives: top-dose activation, actives largely listed as activators; 320,000 tested, 2.4% active; AID 485313; note: % of control where 0% means no effect; nearly all actives have a fitted effect of over 60% in size
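Luminescence from an NPC1 promoter-driven luciferase reporter in stably transfected Huh7 cells was measured after 24 h compound treatment at 37 °C, followed by 10 min ambient incubation with luciferase detection reagent.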
An asterisk follows results filed as active. This is a sample that favours compounds with a hit; in the whole collection about 9.2% have one here. Calls come from the whole dose curve; as a rule, active = well fitted curve in the direction sought with a large enough effect; inconclusive = small, poorly fitted or top-dose-only effect, or another doubt; inactive = no such curve, though single readings can be large; an effect the other way counts as inactive or inconclusive. Potency is the fitted concentration of half-maximal effect.

How did COC(=O)c1sc2cccc(F)c2c1S(=O)(=O)N1CCN(c2cccc(C)c2)C(C)C1 (stereo not given) do in these assays?
FLuc modulator: -3%

Results for N/C(=N\OC(=O)CCCc1ccccc1)c1ccccc1Cl ?
ELG1 DNA repair: -4%; ELG1 genotoxic: inconclusive; FLuc modulator: 6.7µM*; Rab9 prom act: 2%; NPC1 promoter act: 2%

Results for C/C=C/C1=CC(=O)C[C@H](c2ccc(Cl)cc2)C1 ?
ELG1 DNA repair: 20%; ELG1 genotoxic: -1%; FLuc modulator: 2%; Rab9 prom act: -3%; NPC1 promoter act: 1%

What do the screens show for `COc1ccc(CCNC(=O)NC23CC4CC(CC(C4)C2)C3)cc1`?
SMN2 splice up: -18%; ELG1 DNA repair: 13%; ELG1 genotoxic: 9%; FLuc modulator: inconclusive; Rab9 prom act: 20%; NPC1 promoter act: 19%

How did CC(=O)c1ccc(NC(=O)N2CCc3ccccc3C2)cc1 do in these assays?
SMN2 splice up: 22µM*; ELG1 DNA repair: inconclusive; ELG1 genotoxic: 24%; FLuc modulator: inconclusive; Rab9 prom act: inconclusive; NPC1 promoter act: 21%

How did CCN1C(=O)/C(=C2/C=Cc3ccccc3N2C)OC1=S do in these assays?
SMN2 splice up: inconclusive; ELG1 DNA repair: inconclusive; ELG1 genotoxic: inconclusive; FLuc modulator: inconclusive; Rab9 prom act: 3.5µM*; NPC1 promoter act: 2.5µM*

What do the screens show for `CC1(C)Cc2c(c(-c3ccco3)nc3sc4c(NCC5CCCO5)ncnc4c23)CO1` (stereo not given)?
SMN2 splice up: -14%; ELG1 DNA repair: 7.3µM*; ELG1 genotoxic: 2%; FLuc modulator: 2%; Rab9 prom act: -3%; NPC1 promoter act: -3%

Results for O=C(Nc1ccc2nsnc2c1)c1cccs1 ?
SMN2 splice up: -6%; ELG1 DNA repair: inconclusive; ELG1 genotoxic: -4%; FLuc modulator: -19%; Rab9 prom act: 17%; NPC1 promoter act: 23%

How did CCc1ccc(/C=N/Nc2ncnc3nc[nH]c23)cc1 do in these assays?
ELG1 DNA repair: inconclusive; ELG1 genotoxic: 7.3µM*; FLuc modulator: 3µM*; Rab9 prom act: 1.3µM*; NPC1 promoter act: 2.8µM*

How did CCOC(=O)CN(Cc1ccccc1)C(C(=O)NC1CCCCC1)c1ccc(C)cc1 (stereo not given) do in these assays?
SMN2 splice up: -5%; FLuc modulator: -5%

How did Cc1cc(=O)[nH]c2ccc(S(=O)(=O)NC3CCCCC3)cc12 do in these assays?
ELG1 DNA repair: inconclusive; ELG1 genotoxic: 21µM*; FLuc modulator: 1%; Rab9 prom act: -4%; NPC1 promoter act: -1%

How did CCCCn1c(SCC(=O)Nc2nnc(C)s2)nc2c1c(=O)n(C)c(=O)n2C do in these assays?
SMN2 splice up: -2%; ELG1 DNA repair: 9%; ELG1 genotoxic: 0%; FLuc modulator: 0%; Rab9 prom act: -1%; NPC1 promoter act: -3%

What do the screens show for `Cc1ccc(Sc2c(C)nn(-c3ccccc3)c2OC(=O)C(C)(C)C)cc1`?
SMN2 splice up: 8%; FLuc modulator: inconclusive

Results for NC(=O)c1ccc(NC(=O)C#Cc2ccccc2)cc1 ?
ELG1 DNA repair: inconclusive; ELG1 genotoxic: -33%; FLuc modulator: inconclusive; Rab9 prom act: 0%; NPC1 promoter act: -5%

How did S=C(NCc1ccccc1)Nc1ccc2ccccc2c1 do in these assays?
ELG1 DNA repair: inconclusive; ELG1 genotoxic: inconclusive; FLuc modulator: 13µM*; Rab9 prom act: inconclusive; NPC1 promoter act: 2.2µM*

Results for OC(c1ccc(Cl)cc1)C(O)c1nc2ccccc2[nH]1 (stereo not given) ?
SMN2 splice up: -9%; ELG1 DNA repair: -3%; ELG1 genotoxic: -2%; FLuc modulator: -1%; Rab9 prom act: -5%; NPC1 promoter act: -1%

Results for O=C1N/C(=C\c2ccc(O)cc2)C(O)=C1C=NCc1ccccc1 ?
SMN2 splice up: -21%; ELG1 DNA repair: inconclusive; ELG1 genotoxic: 13%; FLuc modulator: 12µM*; Rab9 prom act: -7%; NPC1 promoter act: -14%

High-throughput results: PubChem, National Center for Advancing Translational Sciences (NCATS)
